Measurements from PubChem BioAssay AID720580 (National Center for Advancing Translational Sciences (NCATS), 2013).
Where “and” joins values, the source holds several entries; their conditions need not be identical. Identical values can stand only once. In all, about 330,000 compounds went through this assay and about 1,500 (0.45%) were called active. About 6% were inconclusive and are not listed. Calls come from the whole dose curve; tested in A549 cells. Only a selection was taken, and actives are over-represented in it overall. Some compounds were tested as several samples or in several runs, with calls that do not always agree.

experiment: qHTS for Stage-Specific Inhibitors of Vaccinia Orthopoxvirus: Venus Reporter Primary qHTS; details: Vaccinia virus Venus reporter expression, fluorescence; series mostly up to 36.5 µM; activity change, negative = inhibition: at the top concentration; note: nearly all actives have a fitted effect of over 30% in size
% is set by controls: 0 for no effect and ±100 for the full control effect; potency is the fitted concentration of half-maximal effect.

| Compound | activity change, negative = inhibition | Potency |
| --- | --- | --- |
| Cc1ccc(NC(=S)NC(=O)c2ccc(-c3ccccc3)cc2)cc1 | -10.3% (inactive) |  |
| CN1CCN(c2nc3c(c(=O)[nH]c(=O)n3C)n2Cc2cccc3ccccc23)CC1 | -21.5% (inactive) |  |
| COC(=O)C1(C(=O)OC)C[C@H](c2ccccc2)N(Cc2ccccc2OC)[C@@H]1c1ccccc1 | -4.94% (inactive) |  |
| Cc1ccccc1Cn1c(C)c(C(=O)NCc2cccc(C(F)(F)F)c2)sc1=O | -8.3% (inactive) |  |
| O=C(NCc1ccccc1)C(c1ccc(F)cc1)N1CCN(C(=O)C2CCCO2)CC1 (stereo unspecified) | -11.6% (inactive) |  |
| Cc1ccc(Cc2c(-c3ccco3)nc3ccc(Cl)cn23)cc1 | 4.2% (inactive) |  |
| COc1ccc(C(=O)NCc2nnc(SCC(=O)NC3=NCCS3)n2C)cc1 | 1.83% (inactive) |  |
| COc1ccc(NC(=O)C2Cc3c(-c4ccc5c(c4)OCO5)ccnc3O2)cn1 (stereo unspecified) | -22.3% (inactive) |  |
| Cc1c(Cl)c([N+](=O)[O-])nn1CCCC(=O)Nc1cc(Cl)ccc1Cl | -17.6% (inactive) |  |
| COc1ccc(Cc2nnc(N/N=C/c3ccccc3O)[nH]c2=O)cc1OC |  | 1.26 µM (active) |
| COc1ccc(S(=O)(=O)N2CCCCC2c2cc(C(=O)NCc3ccc(F)cc3)no2)cc1 (stereo unspecified) | -10.1% (inactive) |  |
| CC(C)Oc1c(Br)cc(Br)cc1/C=N/NC(N)=S |  | 5.01 µM (active) |
| C#CCOCCOCCOCCNc1nc(N2CCN(C(=O)CCCCCCCCCCNC(=O)Cn3cc(CCCCCN)nn3)CC2)nc(N2CCN(C(=O)CCCCCCCCCCNC(=O)[C@H](CO)n3cc(CCCSC)nn3)CC2)n1 |  | 10 µM (active) |
| C[C@]12CC[C@H](O)C[C@H]1CC[C@@H]1C2CC[C@]2(C)[C@@H](C3=CC(=O)OC3)[C@@H](O)C[C@]12O (stereo partly specified) |  | 3.16 µM (active) |
| CN1CC[C@H](c2c(O)cc(O)c3c(=O)cc(-c4ccccc4Cl)oc23)[C@H](O)C1 |  | 0.0794 µM (active) |
| O=C(COc1ccccc1C(=O)Nc1ccccc1)Nc1cccc(F)c1 | -20.5% (inactive) |  |
| CN(C)CCNC(=O)c1ccc(Cl)c2cc3ccccc3nc12 |  | 4.47 µM (active) |
| COC1C(O)C(C)OC(OC2CCC3(C=O)C(CCC4C3CCC3(C)C(C5=CC(=O)OC5)CCC43O)C2)C1O (stereo unspecified) |  | 0.1 µM (active) |
| CCCc1nc2sc3c(c2c(=O)n1NC(=O)CCCl)CCCC3 |  | 7.94 µM (active) |
| COc1cccc(/C=C2\SC(=S)N(CCCC(=O)N3CCOCC3)C2=O)c1 |  | 12.6 µM (active) |
| CC1(C)OC(=O)C2=C(C[C@@H](C3CC3)O[C@H]2CCc2cccc(Cl)c2)O1 | -2.21% (inactive) |  |

| Compound | activity change, negative = inhibition | Potency |
| --- | --- | --- |
| Fc1ccc(N2CCN(Cc3ccc4c(c3)OCO4)CC2)cc1 | -5.26% (inactive) |  |
| CCOC(=O)C1=CC[C@@H](c2ccncc2)N(S(=O)(=O)c2ccc(C)cc2)C1 | -22.6% (inactive) |  |
| COc1ccc(-c2csc(C(O)c3cccc(Cl)c3)n2)cn1 (stereo unspecified) | -10.5% (inactive) |  |
| COc1ccc(C2=Nc3ccccc3NC(=O)C2N(C(=O)c2cc3ccccc3[nH]2)c2ccccc2)cc1 (stereo unspecified) | 9.83% (inactive) |  |
| N#Cc1c(Cl)c(Cl)c(Cl)c(C#N)c1Cl |  | inactive and 14.1 µM (active) |
| CCOc1ccc(S(=O)(=O)Nc2ccc(OC)nc2)cc1 | -12.8% (inactive) |  |
| COc1cc2nc(N3CCCN(C)CC3)nc(NC3CC3)c2cc1OC | -26.8% (inactive) |  |
| Cn1c(=O)[nH]c(=O)c2c1nc(N1CCN(CCO)CC1)n2CCSc1nc2ccccc2s1 | -9.09% (inactive) |  |
| COc1ccc2c(c1)NC(=O)C2CC(=O)N1CCOc2c(cc(-c3cnc4ccccc4c3)cc2OC)C1 (stereo unspecified) | -10.6% (inactive) |  |
| CC(=O)N1Cc2cc(C(=O)NCc3cccc(F)c3)nc(-c3cccc(C4=CCCC4)c3)c2[C@H]1CCO | -20.8% (inactive) |  |
| Cc1cccc(C)c1NC(=O)C(c1cccc2ccccc12)n1c(=O)c(-c2ccco2)nc2ccccc21 (stereo unspecified) | -16.4% (inactive) |  |
| Cc1ccc2nc(-c3ccccc3)c(CC3CCCCC3)n2c1 | -3.43% (inactive) |  |
| O=C(NCc1ccc(F)cc1)c1cc(C2CCCCN2C(=O)C2CCCCC2)on1 (stereo unspecified) | -14.1% (inactive) |  |
| CN(C)c1cccc(NC(=O)c2ccc(-c3ccc(F)c(F)c3)c3ccoc23)c1 | -9.75% (inactive) |  |
| Brc1ccc2nc(-c3ccccc3)c(Cc3ccccc3)n2c1 | -0.0366% (inactive) |  |
| CCOC(=O)[C@]12CCCC=C1N(Cc1ccc3c(c1)OCO3)C(=O)[C@H](CC(=O)N1CCN(C(=O)c3ccco3)CC1)C2 | -3.23% (inactive) |  |
| Cc1ccc(S(=O)(=O)N2CCN(c3ncnc4ccccc34)CC2)cc1 | -26.6% (inactive) |  |
| Cc1ccc(C)c(S(=O)(=O)n2nc(C)c(S(=O)(=O)N3CCC(C)CC3)c2C)c1 | 3.55% (inactive) |  |
| O=c1[nH]nc(SCCS(=O)(=O)c2ccc(F)cc2)n1-c1ccccc1C(F)(F)F |  | 3.16 µM (active) |
| CSc1nc(-c2ccccc2)nc(C(Cl)Cl)n1 |  | 10 µM (active) |
| COc1ccc(-c2c(C)cc3oc(=O)cc(-c4ccccc4)c3c2C)cc1OC | -14.3% (inactive) |  |

| Compound | activity change, negative = inhibition | Potency |
| --- | --- | --- |
| CC(C)Sc1nc(N)nc2c1ncn2C1OC(CO)C(O)C1O (stereo unspecified) | 2.2% (inactive) |  |
| CCCNC(=O)C1(C)CCN(Cc2ccc(Cl)c(Cl)c2)C1 (stereo unspecified) | 3.72% (inactive) |  |
| CC1(C(=O)NCC2CCOCC2)Cc2c(-c3cccc(C(N)=O)c3)ccnc2O1 (stereo unspecified) | -7.77% (inactive) |  |
| CCOC(=O)N1C(=O)C[C@](Sc2ccc(C)cc2)(C(=O)OC)[C@H]1c1ccccc1 | 8.58% (inactive) |  |
| COc1ccccc1Cc1c(-c2ccc(Cl)cc2)nc2ccc(Cl)cn12 | -18.1% (inactive) |  |
| COC(=O)c1ccc(NC(=O)CSc2nnc(C3CC3)n2C)cc1 | -11.9% (inactive) |  |
| CCC(C)N1C(=O)S/C(=C/c2ccc(Sc3nc4ccccc4[nH]3)o2)C1=O (stereo unspecified) |  | 11.2 µM (active) |
| CN(C)c1ccc(/C=C/C=C/c2ccnc3ccccc23)cc1 | 128% (inactive) |  |
| CCCC[C@@H]1CN=C(N)N1CCCC | -24.8% (inactive) |  |
| O=[N+]([O-])c1ccc(/C=C/c2ccc3cccnc3c2)cc1 | -27.2% (inactive) |  |
| CNc1cncc(-c2ccc(NS(C)(=O)=O)cc2)n1 | -23.2% (inactive) |  |
| CC(=O)c1ccc(-c2cnc3c(NC=O)cc(-c4cccc(NS(C)(=O)=O)c4)cn23)cc1 |  | 11.2 µM (active) |
| COC(=O)c1ccc2nc(-c3ccccc3)c(Cc3ccc(OC)cc3C)n2c1 | 1.02% (inactive) |  |
| CCCc1ccc(C(O)c2ncc(-c3cccc(OC)c3)[nH]2)cc1 (stereo unspecified) | -7.29% (inactive) |  |
| CCC(C)N(c1ccc(/C=C/c2ccnc3ccccc23)cc1)C(C)CC (stereo unspecified) | 25.9% (inactive) |  |
| COc1cccc(-c2nc(Nc3ccncc3)c3ccccc3n2)c1 | 19.3% (inactive) |  |
| COc1cc(CNc2ncnc3c2ncn3[C@H]2CN(Cc3cccs3)C[C@@H](CO)O2)cc(OC)c1OC | -6.64% (inactive) |  |
| CCOC(=O)N1CCN(C(=O)C[C@@H]2C[C@@]3(C(=O)OC)CCCCC=C3N(CCC3=CCCCC3)C2=O)CC1 | -3.65% (inactive) |  |
| Fc1cccc(Cc2c(-c3cccc(Cl)c3)nc3ccc(Br)cn23)c1 | -4.21% (inactive) |  |
